# Rows were chosen to be rich in hits. Some 11% of all compounds tested hit in one or more screens of this group.
# MCF10A rerep – A quantitative high throughput screen for small molecules that induce DNA re-replication in MCF 10a normal breast cells. 2.9% of 350,000 active. AID 624296, 2012. Potency, µM (top dose mostly 46.1 µM), inactives show at the highest dose activity, positive = re-replication, actives largely listed as activators. MCF 10A DNA re-replication, Hoechst nuclear intensity, 48 h; note: potency is the fitted concentration of half-maximal effect; % of control where 0% means no effect; nearly all actives have a fitted effect of over 50% in size
# RORg inh – qHTS for inhibitors of ROR gamma transcriptional activity | Potency, µM (doses to about 53.6 µM), for inactives: at the top dose activity change, negative = inhibition, hits mostly inhibitors | Drosophila S2 Gal4-RORgamma UAS-luciferase reporter, 20 h | 5.4% of 310,000 active; note: potency is the fitted concentration of half-maximal effect; % is set by controls: 0 for no effect and ±100 for the full control effect; nearly all actives have a fitted effect of over 60% in size
# Target sequence (P51450 whole entry, looked up, the tested form may be a part): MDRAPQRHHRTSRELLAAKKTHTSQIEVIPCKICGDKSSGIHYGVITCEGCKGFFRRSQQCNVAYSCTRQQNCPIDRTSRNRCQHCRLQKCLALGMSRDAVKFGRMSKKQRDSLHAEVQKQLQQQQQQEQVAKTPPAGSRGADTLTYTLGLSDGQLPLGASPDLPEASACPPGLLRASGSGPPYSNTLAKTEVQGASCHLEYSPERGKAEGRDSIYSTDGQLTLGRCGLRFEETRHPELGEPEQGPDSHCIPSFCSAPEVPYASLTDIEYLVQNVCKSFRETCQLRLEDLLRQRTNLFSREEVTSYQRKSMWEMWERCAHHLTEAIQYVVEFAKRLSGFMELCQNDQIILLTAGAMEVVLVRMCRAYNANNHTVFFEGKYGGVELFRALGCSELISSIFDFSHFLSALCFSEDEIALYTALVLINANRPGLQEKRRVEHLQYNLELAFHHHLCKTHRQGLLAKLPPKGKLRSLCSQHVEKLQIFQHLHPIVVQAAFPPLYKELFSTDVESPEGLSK
#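 ROR gamma transcriptional activity was tracked as Gal4-UAS luciferase output in stably transfected Drosophila Schneider cells, with compound added 1 hr before 700 uM copper sulfate induction and a 20 hr ambient-temperature incubation.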
# VP16 counter – VP16 counterscreen qHTS for inhibitors of ROR gamma transcriptional activity | Potency, µM (series often up to 53.6 µM), for the others: top-dose activity, negative = inhibition, actives largely listed as inhibitors | 3.5% of 310,000 active | AID 2546, 2010 | Drosophila S2 Gal4-VP16 UAS-luciferase, luminescence, 20 h;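 note: Gal4-VP16 expression switched on by copper sulfate through the metallothionein promoter; potency is the fitted concentration of half-maximal effect; % is set by controls: 0 for no effect and ±100 for the full control effect; nearly all actives have a fitted effect of over 50% in size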
# SW480 rerep – A quantitative high throughput screen for small molecules that induce DNA re-replication in SW480 colon adenocarcinoma cells | SW480 DNA re-replication, Hoechst DNA content imaging, 48 h | Potency, µM (titrated, usually from 46.1 µM), for the others: at the highest dose re-replication activation, most hits filed as activators | 1.8% of 340,000 active | AID 624297, 2012; note: potency is the fitted concentration of half-maximal effect; % of control where 0% means no effect; nearly all actives have a fitted effect of over 55% in size
#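 Cells (250 per well) received 23 nL compound or DMSO by pin tool and were kept 48 hr at 37 C, 5% CO2. Nuclei were then stained with Hoechst for 40 min and scanned for DNA content.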
# IL1B secr inh – qHTS for Inhibitors of Inflammasome Signaling: IL-1-beta AlphaLISA Primary Screen. THP-1 LPS/ATP IL-1B secretion, AlphaLISA, 16 h; stronger effect = lower value. activity change, % at 57.5 µM. 4.7% of 360,000 active; in the data active = activity change below about -50%; inconclusive = mostly about -30% to -49%; note: % is set by controls: 0 for no effect and ±100 for the full control effect
#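 THP-1 cells pretreated 1 hr with compounds (up to 57.5 uM final), then stimulated with LPS (250 ng/mL final) plus ATP (1.25 mM final); secreted IL-1B measured by AlphaLISA after 16 hr, decreased signal indicating inhibition.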
# * marks the source's active call; other numbers are inactive results; ? = inconclusive; · = not tested or not shown; [ ] = remark or other dose. Unless noted, calls come from the whole dose curve; as a rule, active = well fitted curve in the direction sought with a large enough effect; inconclusive = small, poorly fitted or top-dose-only effect, or another doubt; inactive = no such curve, though single readings can be large; an effect the other way counts as inactive or inconclusive.
SMILES,MCF10A rerep,RORg inh,VP16 counter,SW480 rerep,IL1B secr inh
Cc1occc1C(=O)N/N=C/C=C/c1ccccc1[N+](=O)[O-],-3%,11µM*,?,-4%,-62*
COc1ccc(C(=O)NC(=S)NCc2ccccc2)cc1,0%,7.1µM*,22µM*,-5%,-17
C=C[C@@H]1[C@@H](C)[C@H](C)C(=O)C([C@H](O)C(C)C)[C@@H]1C (stereo partly specified),·,-32%,0%,·,·
COc1cc(/C=C/c2nc3ccccc3s2)cc(OC)c1O,?,-2%,-9%,3%,-11
CCOc1ccc(NCc2cccn2-c2nnc(N3CCC(C(=O)NCCCN4CC(C)CC(C)C4)CC3)s2)cc1 (stereo unspecified),-2%,-38%,-11%,?,-82*
S=C(NCc1ccccn1)Nc1cccc(Cl)c1,4%,6.3µM*,13µM*,-4%,-18
COc1ccc(NC(=S)N/N=C2\CC(C)(C)Oc3ccc(OC)cc32)cc1,5%,1.4µM*,2µM*,-4%,-12
CN(C)/[N+]([O-])=N/Oc1cc(O/[N+]([O-])=N/N2CCCC2CO)c([N+](=O)[O-])cc1[N+](=O)[O-] (stereo unspecified),·,21%,-5%,·,·
Cc1ccccc1C(=O)O/N=C(\c1ccccc1)c1ccccn1,-14%,?,?,5%,10
Cc1onc(-c2ccccc2Cl)c1C(=O)NCc1nc(-c2ccc(C(F)(F)F)cc2)no1,?,11%,?,?,-76*
Cc1ccc(S(=O)(=O)N2CCN(C(=O)c3sccc3-c3ccccc3)CC2)cc1,8%,10%,-2%,2%,0
CN(C)/C=C/C(=O)c1ccc2noc(-c3ccccc3)c2c1,21µM*,20%,-4%,25%,-52*
O=C(Nc1nnc(Cc2ccccc2)s1)c1ccco1,3%,?,23%,0%,1
COc1ccc(/C=N/n2cnc3c([nH]c4ccc(C)cc43)c2=O)cc1CN1CCCC1,?,?,?,?,-102*
CCc1c(C)nc2nc(SCc3ccccc3)[nH]n2c1=O,1%,?,?,3%,47
Cc1ccc(S(=O)(=O)NCc2ccc(C(=O)NCCN(Cc3ccccc3)C(C)C)cc2)cc1,?,7%,-6%,?,-66*
CN1CCN(S(=O)(=O)c2ccc(N3CCN(C(c4ccccc4)c4ccccc4)CC3)nc2)CC1,?,-2%,7%,11%,19
CCCn1ncc(CN2CCC(n3nccc3NC(=O)c3ccccc3Cl)CC2)c1C,?,0%,-2%,3%,-13
Cc1ccccc1C(=O)NC(=S)NCCc1ccccc1,3%,7.9µM*,?,-2%,0
CCOC(=O)COC(=O)c1ccc(O)cc1,2%,34%,14%,-9%,-11
COc1cc2c(cc1OC)[C@@H]1CC(=O)[C@@H](CC(C)C)CN1CC2,·,-2%,-7%,·,·
COc1cc2c(C#CCCCO)c(-c3ccc(C#N)cc3)oc(=O)c2cc1OC,6.5µM*,·,·,?,7
CC1(C)CC(=O)C/C(=N\NC(=O)C2CC2c2ccccc2)C1 (stereo unspecified),-2%,-1%,-16%,-7%,-9
COCCNC(=O)C1(C)CCCN(C(=O)c2ccc(N(C)C)cc2)C1 (stereo unspecified),·,·,·,·,-17
C[C@H](CO)N1C[C@H](C)[C@H](CN(C)C(=O)Nc2ccccc2)OCc2cnnn2CCCC1=O,·,·,·,·,9
SMILES,MCF10A rerep,RORg inh,VP16 counter,SW480 rerep,IL1B secr inh
CCc1cc(-c2n[nH]c(=S)n2CC)cs1,5%,?,10µM*,0%,13
O=C(NNC(=O)c1cc2ccccc2cc1O)c1cccs1,-1%,20µM*,?,?,176
COc1cc2c(cc1NC(=O)COC(=O)C1CC(=O)N(Cc3ccco3)C1)oc1ccccc12 (stereo unspecified),14%,8.9µM*,7.9µM*,2%,-56*
CCN(CC)CCNC(=O)c1cc2c(-c3cccc(OC)c3)nn(C)c2s1,?,7%,-13%,?,-79*
CC(C)Oc1cccc(C(=O)C2CCCN(Cc3cccn3-c3ccccn3)C2)c1 (stereo unspecified),11%,-19%,1%,?,-92*
Cc1ccc(SCC(=O)NC2CCS(=O)(=O)C2)cc1C (stereo unspecified),2%,·,·,-5%,5
O=C(CC1C(=O)CCCC1=O)c1ccccc1,15µM*,10µM*,?,?,-204*
CC(=O)Nc1ccc(NC(=O)c2nc(S(=O)(=O)Cc3cccc(C)c3)ncc2Cl)cc1,18%,6.3µM*,5µM*,?,-100*
COc1ccc(C(=O)Nc2cccc(C(=O)N/N=C/c3ccc(OC)cc3OC)c2)cc1,4%,10µM*,14µM*,-3%,-18
CN(CC(=O)Nc1ccc(F)c(F)c1F)C(=O)c1ccc2c(c1)S(=O)(=O)N=C1CCCCCN12,4%,·,·,-17%,1
CCOc1ccc(C(C)NC(=O)Cc2ccccc2)cc1OCC (stereo unspecified),-6%,18%,-4%,15µM*,16
CCCCCc1ccc(C(=O)CCCC)c(=S)[nH]1,?,2.5µM*,-23%,?,-9
CCCCNC(=O)CCC(=O)Nc1ccc2nc(N3CCN(C)CC3)cc(C)c2c1,-2%,26%,-23%[10 µM],17%,22
O=C(Nc1cccc(C(F)(F)F)c1)C1=CC=CN2CCS(=O)(=O)N=C12,3%,·,·,-19%,17
CC1(C(=O)Nc2ccc3c(c2)OCCO3)CCN1C(=O)c1cccc(F)c1 (stereo unspecified),·,·,·,·,-7
Cc1ccc(NC(=O)Cc2ccc(Cl)cc2)cc1S(=O)(=O)N1CCCCCC1,12%,·,·,-30%,?
Cc1nonc1C(=O)N1CCCC(Nc2ccc(C(C)C)cc2)C1 (stereo unspecified),-8%,40%,18%,-8%,0
CCCS(=O)(=O)c1ncc(Cl)c(C(=O)Nc2ccc(S(=O)(=O)Nc3ncccn3)cc2)n1,-2%,?,?,?,4
Cc1ccc(N=Cc2c(O)ccc3ccccc23)cc1F,?,5µM*,?,?,22
COC(=O)c1ccc(C(NC(=O)OCc2ccccc2)/C(I)=C/[C@@H](C)C(=O)NCc2ccc(C)o2)cc1 (stereo partly specified),·,?,12%,·,·
COc1cc(Cl)c(C)cc1NC(=S)NN,?,2.5µM*,?,-2%,32
CCC(C)NC(=O)CSc1nc2ccccc2c(=O)n1CCCN1CCCCC1 (stereo unspecified),1%,-7%,-5%,-21%,-15
COc1cc(/C=N/Nc2nc(N3CCCC3)nc(N3CCCC3)n2)ccc1O,?,-40%,8%,-3%,-9

# Bioassay records from PubChem.
